Screening results deposited in PubChem BioAssay by several laboratories.
This is a sample that favours compounds with a hit; in the whole collection about 3.7% have one here.
Rce1 inhib = inhibitors of yeast Ras-converting enzyme | calls only | 290,000 compounds, 0.27% hits | AID 2563 | Q03530 | yeast membranes, quenched prenylated peptide cleavage fluorescence;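 active = fall in fluorescence gain of 50% or more versus controls, with final raw signal at or below 3038400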;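 also: plate controls were neutral control wells for no effect and wells lacking membranes for full effect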
Target sequence (Q03530 whole entry, looked up): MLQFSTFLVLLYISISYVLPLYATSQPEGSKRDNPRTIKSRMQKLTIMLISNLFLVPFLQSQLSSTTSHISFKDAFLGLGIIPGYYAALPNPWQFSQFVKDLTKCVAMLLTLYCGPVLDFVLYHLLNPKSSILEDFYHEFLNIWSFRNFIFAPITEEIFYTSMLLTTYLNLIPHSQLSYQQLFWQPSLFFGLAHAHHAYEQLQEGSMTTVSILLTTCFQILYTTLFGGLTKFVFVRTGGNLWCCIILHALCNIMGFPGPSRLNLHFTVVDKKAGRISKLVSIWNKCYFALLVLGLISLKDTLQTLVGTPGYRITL
tim23-1 inh = tim23-1 yeast growth inhibition | S. cerevisiae tim23-1 growth, BacTiter-Glo luminescence, 24 h | inhibition, % at 20 µM | 330,000 compounds, 1.3% hits | AID 463212;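 active = growth inhibition of the mutant yeast at or above 50%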;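 also: temperature-sensitive mutant grown at 25 °C; plate controls were DMSO-treated mutant yeast for no effect and medium wells lacking yeast for full effect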
tim10-1 inh = inhibits growth of tim10-1 mutant yeast; S. cerevisiae tim10-1 ts strain growth, BacTiter-Glo, 24 h; inhibition, % at 20 µM; 330,000 compounds, 2.2% hits; AID 463190;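 active = inhibition of at least 40%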;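 also: mutant grown at 25 °C; 0% = DMSO wells with yeast and 100% = wells holding no yeast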
PfHsp90 yeast 2 = growth inhibition of yeast expressing Plasmodium Hsp90 | S. cerevisiae expressing PfHsp90, BacTiter-Glo ATP, 48 h; yeast lacking PDR1 and PDR3 efflux regulators | inhibition, % at 9.4 µM | 310,000 compounds, 0.32% hits | AID 504621;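 active = every replicate shows inhibition above about 80%, whatever the replicate mean, limit read from the data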;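 also: 0% = DMSO neutral controls and 100% = 20 µM radicicol positive controls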
TIM10 inh = growth inhibitors of TIM10 yeast strain | S. cerevisiae TIM10 strain growth, BacTiter-Glo luminescence, 24 h | inhibition, % at 10 µM | 330,000 compounds, 1.4% hits;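 active = inhibition of 40% or more at the single tested concentration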;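 also: wild-type TIM10 isogenic control strain grown at permissive 25 °C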
tim10-1 conf = confirmation of tim10-1 mutant yeast growth inhibitors; shares compounds with tim10-1 inh; inhibition, % at 20 µM; S. cerevisiae tim10-1 ts strain growth, BacTiter-Glo, 24 h; 7,400 compounds, 56% hits; AID 463213;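 active = inhibition of yeast growth at or above a set limit in either of two repeat tests at 20 µM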;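 also: tim10-1 mutant grown at permissive 25 °C to find synthetic lethal compounds; 0% = DMSO yeast wells and 100% = medium wells without yeast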
The depositor's hits bear a star; i = inactive; / = no result given.

SMILES	Rce1 inhib	tim23-1 inh	tim10-1 inh	PfHsp90 yeast 2	TIM10 inh	tim10-1 conf
O=C(NCc1nnc(SCC(=O)N2CCCC2)o1)c1ccccc1	i	11.3	0.3	4.8	9.5	/
Cc1ccc(CNC(=O)C2CCCN(c3nc4ccccc4o3)C2)cc1 (configuration not stated)	i	-6.6	0.6	12.2	-8.6	/
Cc1ccc(N2Cc3ccccc3C2=S)cc1	i	30.9	41.6*	-68.2	2.9	26.3
Clc1cccc(-c2nc(-c3ccccn3)no2)c1	i	-6.0	17.2	34.5	0.6	/
Cc1nc(N2CCCCC2)c2c(C)c(C(=O)Nc3ccc4c(c3)OCCO4)sc2n1	i	48.9	45.5*	-8.2	16.3	31.0*
O=C(NCc1ccc2c(c1)OCO2)c1nc(S(=O)(=O)Cc2ccccc2)ncc1Cl	i	43.1	55.4*	1.5	38.6	25.8
CC(=O)Nc1nc(-c2ccccc2)nc(-c2ccccc2OC(C)=O)n1	i	38.6	48.0*	-19.9	29.2	16.0
CN(C1=C(N2CCOCC2)C(=O)c2ccccc2C1=O)c1ccccc1	i	42.1	44.9*	3.5	11.9	20.1
Cn1c(=NC(=O)C(C)(C)C)sc2cccc(F)c21	i	18.7	1.7	-1.9	-10.5	/
COc1ccc2c(C(=O)NCc3ccc4c(c3)OCO4)c(-c3ccc(S(C)(=O)=O)cc3)sc2c1	/	19.4	14.6	6.4	3.0	/
O=C(Nc1cc(Cl)cc(Cl)c1)C(NCC1CCCO1)c1ccccc1 (configuration not stated)	i	35.6	44.7*	24.3	23.4	26.3
O=C(O)CCC(=O)Nc1cccc2cccnc12	i	-2.3	72.4*	-22.2	12.6	1.0
COc1cccc(CNC(=S)Nc2ccc(Cl)cc2C)c1	i	40.0	6.1	-8.6	8.8	/
CCOC(=O)c1ccc(NC(=O)CNNC(=O)COc2ccccc2C)cc1	/	16.6	4.6	-15.1	11.2	/
COc1ccccc1CNC(=O)c1ccc(Cl)c(NC2=NC3CS(=O)(=O)CC3S2)c1 (configuration not stated)	i	-4.2	-19.2	-2.8	-8.8	/
CCCCCC[N+](C)(C)CCSSCC[N+](C)(C)CCCCCC	i	-1.6	-7.3	11.2	4.4	/
Cc1ccccc1NC(=O)C(C)OC(=O)c1ccccc1C(=O)N(C)c1ccccc1 (configuration not stated)	i	20.1	20.4	/	12.0	/
CCn1c(SCC(=O)N2CCOCC2)nc2c(c1=O)SC(C)C2 (configuration not stated)	i	-0.1	-13.4	0.1	-11.4	/
Cc1cccc2nc(COc3ccc(Cl)c4cccnc34)cn12	i	44.0	40.5*	-11.7	28.0	35.7*
CCn1cnc2cc([N+](=O)[O-])ccc21	i	12.5	7.1	/	-4.7	/
CC1=NN(C(=O)c2ccc(Cn3nc(C)c(Br)c3C)cc2)C(O)(C(F)(F)F)C1 (configuration not stated)	i	33.5	41.1*	5.3	26.6	21.9
CN(CC(=O)Nc1ccc(F)cc1)C(=O)COC(=O)/C=C/c1ccccc1[N+](=O)[O-]	/	22.5	9.1	/	0.6	/
Cc1cc(C(=O)CSc2nnc(-c3cccs3)o2)c(C)n1-c1ccccc1	i	27.9	48.3*	5.4	26.9	34.2*
OCCC1CN(Cc2ccccc2-c2ccco2)CCN1Cc1ccccc1 (configuration not stated)	i	19.3	21.7	-6.6	7.8	/
COc1ccc(-c2cc(C(F)(F)F)nc(S(=O)(=O)CCC(=O)N3CCOCC3)n2)cc1	i	16.8	47.8*	0.7	32.1	29.6
SMILES	Rce1 inhib	tim23-1 inh	tim10-1 inh	PfHsp90 yeast 2	TIM10 inh	tim10-1 conf
Cc1cc(=O)[nH]c2nnc(-c3ccc(Cl)cc3)n12	i	-5.2	-7.3	14.4	5.4	/
COc1ccc(OC)c(NC(=S)NCCSc2ccc(C)cc2)c1	i	42.2	44.2*	-2.9	32.8	13.6
O=C(N/N=C/c1ccco1)c1ccc(Br)o1	i	-4.2	-31.9	-5.6	-20.7	/
c1ccc(Cn2nnc3c(N4CCCCCC4)ncnc32)cc1	i	22.2	19.3	-26.1	-7.6	/
O=C(Nc1ccccc1C(=O)NCc1ccccc1)c1ccco1	i	31.8	37.8	3.8	34.1	/
Cc1nc2c3cc(F)ccc3n(Cc3ccccc3F)c2s1	i	14.2	41.7*	-25.9	26.0	13.0
COc1ccc(-c2cc(C(F)(F)F)nc(SCC(=O)N3CCOCC3)n2)cc1OC	i	15.0	9.2	4.8	-6.7	/
